Test results as given in PubChem BioAssay AID1159580 (chemical genetic matrix, 2015).
Hit rate of the full screen: of about 5,500 compounds, about 2,000 (36%) were called active. Not shown: some 18% with an inconclusive outcome. The list shows a part of the results. Values without a mark were called inactive. No stated cut-off is given here; in the data, active means normalized growth mostly below about 0.91 (no sharp cut-off); inconclusive means no clear call, values can overlap the other calls; inactive means mostly above about 0.92.

Experiment: chemical genetic growth profiling, strain panel (AID 1159580);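 further: tested at 20 µM; growth read once vehicle control cultures reached saturation at 30 °C; 1 = growth at the plate median or of vehicle wells; lower values mean less growth of the strain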
Conditions: growth OD

C[n+]1c2cc(N)ccc2cc2ccc(N)cc21
normalized growth (S. cerevisiae deletion strains, locus YKL009W, strain mrt4, hits give low values): 0.933
normalized growth (S. cerevisiae deletion strains, locus YKL068W, hits give low values): 0.956
normalized growth (S. cerevisiae deletion strains, locus YKL085W, strain MDH1 (second series), hits give low values): 0.963
normalized growth (S. cerevisiae deletion strains, locus YKL085W, strain MDH1, hits give low values): 0.963
normalized growth (S. cerevisiae deletion strains, locus YKL160W, strain elf1, hits give low values): 0.586 (active)
normalized growth (S. cerevisiae deletion strains, locus YKL190W, strain CNB1, hits give low values): 0.85 (active)
normalized growth (S. cerevisiae deletion strains, locus YKR001C, strain vps1, hits give low values): 0.844 (active)
normalized growth (S. cerevisiae deletion strains, locus YKR026C, strain gcn3, hits give low values): 0.696 (active)
normalized growth (S. cerevisiae deletion strains, locus YKR091W, strain srl3, hits give low values): 0.784 (active)
normalized growth (S. cerevisiae deletion strains, locus YLL001W, strain dnm1, hits give low values): 0.456 (active)
normalized growth (S. cerevisiae deletion strains, locus YLL026W, hits give low values): 0.471 (active)
normalized growth (S. cerevisiae deletion strains, locus YLL041C, strain sdh2, hits give low values): 0.652 (active)
normalized growth (S. cerevisiae deletion strains, locus YLR027C, strain aat2, hits give low values): 0.446 (active)
normalized growth (S. cerevisiae deletion strains, locus YLR039C, strain RIC1, hits give low values): 0.906
normalized growth (S. cerevisiae deletion strains, locus YLR058C, strain SHM2, hits give low values): 0.743 (active)
normalized growth (S. cerevisiae deletion strains, locus YLR102C, strain apc9, hits give low values): 0.924 (active)
normalized growth (S. cerevisiae deletion strains, locus YLR113W, strain HOG1, hits give low values): 0.862
normalized growth (S. cerevisiae deletion strains, locus YLR221C, strain rsa3, hits give low values): 0.468 (active)
normalized growth (S. cerevisiae deletion strains, locus YLR258W, strain gsy2, hits give low values): 0.524 (active)
normalized growth (S. cerevisiae deletion strains, locus YLR262C, strain YPT6 (second series), hits give low values): 0.718 (active)
normalized growth (S. cerevisiae deletion strains, locus YLR262C, strain YPT6, hits give low values): 0.902
normalized growth (S. cerevisiae deletion strains, locus YLR268W, strain sec22, hits give low values): 0.776 (active)
normalized growth (S. cerevisiae deletion strains, locus YLR320W, strain mms22, hits give low values): 0.191 (active)
normalized growth (S. cerevisiae deletion strains, locus YLR330W, strain CHS5, hits give low values): 0.863 (active)
normalized growth (S. cerevisiae deletion strains, locus YLR342W, strain FKS1 (second series), hits give low values): 0.802
normalized growth (S. cerevisiae deletion strains, locus YLR342W, strain FKS1, hits give low values): 0.752 (active)
normalized growth (S. cerevisiae deletion strains, locus YLR357W, strain rsc2, hits give low values): 0.669 (active)
normalized growth (S. cerevisiae deletion strains, locus YLR370C, strain arc18, hits give low values): 0.506 (active)
normalized growth (S. cerevisiae deletion strains, locus YLR371W, strain rom2, hits give low values): 0.908 (active)
normalized growth (S. cerevisiae deletion strains, locus YLR384C, strain iki3, hits give low values): 0.682 (active)
normalized growth (S. cerevisiae deletion strains, locus YLR418C, strain cdc73, hits give low values): 0.727 (active)
normalized growth (S. cerevisiae deletion strains, locus YML016C, strain PPZ1, hits give low values): 0.806 (active)
normalized growth (S. cerevisiae deletion strains, locus YML032C, strain rad52, hits give low values): 0.195 (active)
normalized growth (S. cerevisiae deletion strains, locus YML120C, strain ndi1, hits give low values): 0.409 (active)
normalized growth (S. cerevisiae deletion strains, locus YML124C, strain tub3, hits give low values): 0.928 (active)
normalized growth (S. cerevisiae deletion strains, locus YMR058W, strain fet3, hits give low values): 0.531 (active)
normalized growth (S. cerevisiae deletion strains, locus YMR078C, strain ctf18, hits give low values): 0.783 (active)
normalized growth (S. cerevisiae deletion strains, locus YMR125W, strain sto1, hits give low values): 0.703 (active)
normalized growth (S. cerevisiae deletion strains, locus YMR129W, hits give low values): 0.648 (active)
normalized growth (S. cerevisiae deletion strains, locus YMR205C, strain PFK2, hits give low values): 0.439 (active)
normalized growth (S. cerevisiae deletion strains, locus YMR223W, strain ubp8, hits give low values): 0.717 (active)
normalized growth (S. cerevisiae deletion strains, locus YMR231W, strain pep5, hits give low values): 0.945
normalized growth (S. cerevisiae deletion strains, locus YMR263W, strain SAP30, hits give low values): 0.626 (active)
normalized growth (S. cerevisiae deletion strains, locus YMR307W, strain GAS1, hits give low values): 0.874
normalized growth (S. cerevisiae deletion strains, locus YNL067W, strain RPL9B, hits give low values): 0.698 (active)
normalized growth (S. cerevisiae deletion strains, locus YNL071W, strain lat1, hits give low values): 0.28 (active)
normalized growth (S. cerevisiae deletion strains, locus YNL128W, strain TEP1, hits give low values): 0.613 (active)
normalized growth (S. cerevisiae deletion strains, locus YNL153C, strain GIM3, hits give low values): 0.744 (active)
normalized growth (S. cerevisiae deletion strains, locus YNL183C, strain NPR1, hits give low values): 0.87
normalized growth (S. cerevisiae deletion strains, locus YNL209W, strain ssb2, hits give low values): 0.554 (active)
normalized growth (S. cerevisiae deletion strains, locus YNL233W, strain BNI4, hits give low values): 0.725 (active)
normalized growth (S. cerevisiae deletion strains, locus YNL248C, strain rpa49, hits give low values): 0.167 (active)
normalized growth (S. cerevisiae deletion strains, locus YNL250W, strain rad50, hits give low values): 0.817 (active)
normalized growth (S. cerevisiae deletion strains, locus YNL271C, strain bni1, hits give low values): 0.911 (active)
normalized growth (S. cerevisiae deletion strains, locus YNL298W, strain CLA4, hits give low values): 0.896 (active)
normalized growth (S. cerevisiae deletion strains, locus YNL307C, strain MCK1, hits give low values): 0.66 (active)
normalized growth (S. cerevisiae deletion strains, locus YNL322C, strain KRE1 (second series), hits give low values): 0.218 (active)
normalized growth (S. cerevisiae deletion strains, locus YNL322C, strain KRE1, hits give low values): 0.836 (active)
normalized growth (S. cerevisiae deletion strains, locus YNR049C, strain mso1, hits give low values): 0.677 (active)
normalized growth (S. cerevisiae deletion strains, locus YNR052C, strain pop2, hits give low values): 0.801 (active)
normalized growth (S. cerevisiae deletion strains, locus YOL006C, strain TOP1, hits give low values): 0.349 (active)
normalized growth (S. cerevisiae deletion strains, locus YOL012C, strain htz1): 0.393
normalized growth (S. cerevisiae deletion strains, locus YOL147C, strain pex11, hits give low values): 0.882 (active)
normalized growth (S. cerevisiae deletion strains, locus YOR001W, strain rrp6, hits give low values): 0.442 (active)
normalized growth (S. cerevisiae deletion strains, locus YOR061W, strain CKA2, hits give low values): 0.865 (active)
normalized growth (S. cerevisiae deletion strains, locus YOR069W, strain VPS5, hits give low values): 0.915 (active)
normalized growth (S. cerevisiae deletion strains, locus YOR070C, strain gyp1, hits give low values): 0.557 (active)
normalized growth (S. cerevisiae deletion strains, locus YOR080W, strain dia2, hits give low values): 0.409 (active)
normalized growth (S. cerevisiae deletion strains, locus YOR083W, strain WHI5, hits give low values): 0.452 (active)
normalized growth (S. cerevisiae deletion strains, locus YOR106W, strain vam3, hits give low values): 0.38 (active)
normalized growth (S. cerevisiae deletion strains, locus YOR136W, strain idh2, hits give low values): 0.91 (active)
normalized growth (S. cerevisiae deletion strains, locus YOR144C, strain elg1, hits give low values): 0.858 (active)
normalized growth (S. cerevisiae deletion strains, locus YOR184W, strain ser1, hits give low values): 0.664 (active)
normalized growth (S. cerevisiae deletion strains, locus YOR231W, strain MKK1, hits give low values): 0.822 (active)
normalized growth (S. cerevisiae deletion strains, locus YOR265W, strain rbl2, hits give low values): 0.599 (active)
normalized growth (S. cerevisiae deletion strains, locus YOR270C, strain vph1, hits give low values): 0.353 (active)
normalized growth (S. cerevisiae deletion strains, locus YOR290C, strain snf2, hits give low values): 0.447 (active)
normalized growth (S. cerevisiae deletion strains, locus YOR316C, strain cot1, hits give low values): 0.926
normalized growth (S. cerevisiae deletion strains, locus YPL051W, strain arl3, hits give low values): 0.597 (active)
normalized growth (S. cerevisiae deletion strains, locus YPL055C, strain LGE1, hits give low values): 0.678 (active)
normalized growth (S. cerevisiae deletion strains, locus YPL078C, strain atp4, hits give low values): 0.465 (active)
normalized growth (S. cerevisiae deletion strains, locus YPL106C, strain sse1, hits give low values): 0.695 (active)
normalized growth (S. cerevisiae deletion strains, locus YPL240C, strain hsp82, hits give low values): 0.685 (active)
normalized growth (S. cerevisiae deletion strains, locus YPL241C, strain CIN2, hits give low values): 0.88 (active)
normalized growth (S. cerevisiae deletion strains, locus YPL256C, strain CLN2, hits give low values): 0.903
normalized growth (S. cerevisiae deletion strains, locus YPR119W, strain clb2, hits give low values): 0.92 (active)
normalized growth (S. cerevisiae deletion strains, locus YPR141C, strain kar3, hits give low values): 0.93
normalized growth (S. cerevisiae deletion strains, locus YPR163C, strain tif3, hits give low values): 0.883 (active)
normalized growth (S. cerevisiae deletion strains, locus YPR167C, strain met16, hits give low values): 0.865 (active)
normalized growth (S. cerevisiae deletion strains, strain wtn01, hits give low values): 0.793 (active)
normalized growth (S. cerevisiae strains, strain wild type, hits give low values): 0.831 (active)
